Our source for the Potency values is PubChem BioAssay (NCATS).

The nature of experiment [1]: qHTS of pediatric cancer cell lines to identify multiple opportunities for drug repurposing: Primary screen for TC32 cells (AID 1347089). Also: nearly all actives have a fitted effect of over 60% in size. Also: potency is read from the fitted curve at half-maximal effect. Put shortly: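 TC32 cells, 500-1,000/well in growth medium, compound-treated 48 h at 37 °C; viability from CellTiter-Glo luminescence. Primary screen: MIPE 11-point (0.78 nM–46 µM final), NPC 8-point (0.59 nM–46 µM final); confirmatory at 11-point dilutions.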
Background: qHTS replaces the single test concentration by a dilution series.

Experiment [2] can be described thus: qHTS of pediatric cancer cell lines to identify multiple opportunities for drug repurposing: Primary screen for DAOY cells (AID 1347090). Also: nearly all actives have a fitted effect of over 55% in size. Also: potency is read from the fitted curve at half-maximal effect. Summed up: (§1)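 Cell viability, CellTiter-Glo luminescence; 500-1,000 cells/well, 8- or 11-point titration, 48 h compound exposure at 37 degrees C, 5% CO2. Controls: DMSO neutral, bortezomib 2.3 µM final as positive.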
Experiment [3] in a line: qHTS of pediatric cancer cell lines to identify multiple opportunities for drug repurposing: Primary screen for SJ-GBM2 cells (AID 1347091). Also: potency is read from the fitted curve at half-maximal effect. Put shortly:
as §1

Experiment [4] in a line: qHTS of pediatric cancer cell lines to identify multiple opportunities for drug repurposing: Primary screen for A673 cells (AID 1347092). Also: nearly all actives have a fitted effect of over 45% in size. Also: potency is read from the fitted curve at half-maximal effect. Put shortly: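 A673 cells (500-1,000 cells/well) were treated 48 hours at 37 degrees C with compounds at 11-point (0.78 nM to 46 µM) or 8-point (0.59 nM to 46 µM) dilutions. Viability read by CellTiter-Glo luminescence; concentration-response curves fitted.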

Experiment [5] is described as follows: qHTS of pediatric cancer cell lines to identify multiple opportunities for drug repurposing: Primary screen for BT-37 cells (AID 1347094). Also: potency is read from the fitted curve at half-maximal effect. Summed up:
(§2)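 Cells plated at 500-1,000/well in growth medium, compounds added after 5 h. MIPE tested at 11 points (from 0.78 nM), NPC at 8 points (from 0.59 nM). CellTiter-Glo luminescence after 48 h; concentration-response curves from primary screen.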

Experiment [6] is described as follows: qHTS of pediatric cancer cell lines to identify multiple opportunities for drug repurposing: Primary screen for NB-EBc1 cells (AID 1347095). Also: potency is read from the fitted curve at half-maximal effect. Summed up:
as §2

Experiment [7] is described as follows: qHTS of pediatric cancer cell lines to identify multiple opportunities for drug repurposing: Primary screen for U-2 OS cells (AID 1347096). Also: nearly all actives have a fitted effect of over 50% in size. Summed up: (§3)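 Cells (500-1,000/well) rested 5 h, then received compounds for 48 h; metabolically active cells were measured by CellTiter-Glo luminescence. Final concentrations spanned up to 46 µM (MIPE, 11-point) or 0.59 nM-46 µM (NPC, 8-point) in primary screens, 11-point in follow-ups.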

Experiment [8] is described as follows: qHTS of pediatric cancer cell lines to identify multiple opportunities for drug repurposing: Primary screen for NB1643 cells (AID 1347099). Also: nearly all actives have a fitted effect of over 50% in size. Also: potency is read from the fitted curve at half-maximal effect. Summed up:
as §2

Experiment [9] can be described thus: qHTS of pediatric cancer cell lines to identify multiple opportunities for drug repurposing: Primary screen for LAN-5 cells (AID 1347100). Also: potency is read from the fitted curve at half-maximal effect. Summed up:
as §3

Experiment [10] can be described thus: qHTS of pediatric cancer cell lines to identify multiple opportunities for drug repurposing: Primary screen for Rh18 cells (AID 1347102). Also: nearly all actives have a fitted effect of over 65% in size. Put shortly:
as §3

Experiment [11] can be described thus: qHTS of pediatric cancer cell lines to identify multiple opportunities for drug repurposing: Primary screen for RD cells (AID 1347104). Also: nearly all actives have a fitted effect of over 55% in size. Also: potency is read from the fitted curve at half-maximal effect. Put shortly: as §2
Experiment [12] in a line: qHTS of pediatric cancer cell lines to identify multiple opportunities for drug repurposing: Primary screen for Saos-2 cells (AID 1347097). Also: nearly all actives have a fitted effect of over 40% in size. Also: potency is read from the fitted curve at half-maximal effect. Put shortly: as §2
A short description of experiment [13]: qHTS of pediatric cancer cell lines to identify multiple opportunities for drug repurposing: Primary screen for SK-N-SH cells (AID 1347098). Also: nearly all actives have a fitted effect of over 65% in size. Also: potency is read from the fitted curve at half-maximal effect. Summed up: as §3
Experiment [14] in a line: qHTS of pediatric cancer cell lines to identify multiple opportunities for drug repurposing: Primary screen for BT-12 cells (AID 1347101). Also: nearly all actives have a fitted effect of over 25% in size. Also: potency is read from the fitted curve at half-maximal effect. Put shortly: as §3
Experiment [15] is described as follows: qHTS of pediatric cancer cell lines to identify multiple opportunities for drug repurposing: Primary screen for OHS-50 cells (AID 1347103). Also: nearly all actives have a fitted effect of over 40% in size. Put shortly: as §3
The nature of experiment [16]: qHTS of pediatric cancer cell lines to identify multiple opportunities for drug repurposing: Primary screen for SK-N-MC cells (AID 1347093). Also: series mostly up to about 46 µM. Summed up: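 Metabolically active cells were quantified by ATP-dependent luminescence (CellTiter-Glo, 15 min at room temperature) following 48 h treatment. Cells had been plated at 500-1,000 per well and settled for 5 h beforehand.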

Results filed as inconclusive are left out. Activity calls are given as the source filed them. Calls follow the shape of the dose curve; as a rule, active = well fitted curve in the direction sought with a large enough effect; inconclusive = small, poorly fitted or top-dose-only effect, or another doubt; inactive = no such curve, though single readings can be large; an effect the other way counts as inactive or inconclusive.

For the molecule `CC1(COc2ccc(CC3SC(=O)NC3=O)cc2)CCCCC1` (stereo unspecified), the Potency result in [1], in experiment [2], in [3], in experiment [4], in experiment [5] and in experiment [6] was “inactive” each time. Also, the Potency result in experiment [7], in experiment [8], in experiment [9], in experiment [10] and in experiment [11] was “inactive” each time.
Turning to `Oc1c(Cl)cc(Cl)c(Cl)c1Cc1c(O)c(Cl)cc(Cl)c1Cl`, the Potency in [1] was 7.45 µM (active); in experiment [2], 8.41 µM (active); in [3] it was 4.22 µM (active); in [4], 21.1 µM (active); in [5] it was 9.78 µM (active); in experiment [6], 4.73 µM (active). Besides, the Potency in experiment [12] was 5.96 µM (active); in experiment [13] it was 12.2 µM (active); in experiment [8] it was 5.96 µM (active); in experiment [9], 4.22 µM (active); in [14], 13.8 µM (active); in experiment [11], 11.9 µM (active).
As for `CCOc1ccccc1OCCN[C@H](C)Cc1ccc(OC)c(S(N)(=O)=O)c1`, the Potency entry in experiment [1], in experiment [2], in [3], in [4], in experiment [5] and in experiment [6] was “inactive” throughout. Also, the Potency result in experiment [7], in experiment [12], in experiment [13], in [8], in experiment [9] and in experiment [14] was “inactive” each time. For the same molecule, the Potency result in experiment [10] and in [11] was “inactive” throughout.
On to `CC(C)[C@@H]1CC[C@@H](C)CC1=O`, for which the Potency entry in experiment [1], in [2], in experiment [3], in experiment [4], in experiment [5] and in experiment [6] was “inactive” in each case. For the same molecule, the Potency entry in [7], in experiment [12], in [13], in experiment [9], in experiment [14] and in [10] was “inactive” in each case. For the same molecule, the Potency result in [15] and in [11] was “inactive” throughout.
On to `O=C1C(CCS(=O)c2ccccc2)C(=O)N(c2ccccc2)N1c1ccccc1` (stereo unspecified), for which the Potency result in [1], in experiment [2], in [3], in [4], in experiment [5] and in [6] was “inactive” throughout. The Potency entry in experiment [7], in experiment [12], in experiment [13], in experiment [8], in experiment [9] and in experiment [14] was “inactive” throughout. The Potency result in [10], in experiment [15] and in [11] was “inactive” throughout.
For `CCC(CC)(CC(=O)Nc1cccc(/C=C/c2nc(C3CCC3)cs2)c1)C(=O)O`, the Potency entry in experiment [1], in experiment [2], in experiment [3], in [4], in experiment [5] and in experiment [6] was “inactive” each time. In addition, the Potency result in experiment [7], in experiment [12], in [13], in experiment [9], in [14] and in [10] was “inactive” each time. Moreover, the Potency entry in [11] was “inactive”.
Turning to `NS(=O)(=O)c1cc(C(=O)O)cc(N2CCCC2)c1Oc1ccccc1`, the Potency result in experiment [1], in experiment [2], in experiment [3], in [4], in experiment [16] and in experiment [7] was “inactive” throughout. Also, the Potency result in [13], in [8], in [9], in [14], in [10] and in [15] was “inactive” throughout. Besides, the Potency entry in [11] was “inactive”.
Regarding `CCOC(=O)[C@H](CCc1ccccc1)N[C@@H](C)C(=O)N1[C@H](C(=O)O)C[C@@H]2CCC[C@@H]21`, the Potency entry in experiment [1], in experiment [2], in experiment [3], in experiment [4], in experiment [5] and in experiment [6] was “inactive” each time. Moreover, the Potency result in [7], in [13], in experiment [9], in experiment [14], in experiment [10] and in [11] was “inactive” in each case.
Take `C[C@@H](O)[C@H]1C(=O)N2C(C(=O)O)=C(S[C@@H]3CN[C@H](CNS(N)(=O)=O)C3)[C@H](C)[C@H]12`: the Potency result in experiment [1], in [2], in experiment [3], in [4], in experiment [5] and in experiment [6] was “inactive” throughout. Also, the Potency result in experiment [7], in [12], in [8], in [9], in [14] and in experiment [10] was “inactive” each time. The Potency entry in experiment [15] and in experiment [11] was “inactive” each time.
Consider `CN(Cc1ccc(C(C)(C)C)cc1)Cc1cccc2ccccc12`, for which the Potency entry in experiment [1], in experiment [2], in experiment [3], in experiment [4], in [5] and in [6] was “inactive” each time. Further, the Potency result in [7], in experiment [13], in [9], in [14], in experiment [10] and in experiment [11] was “inactive” throughout.
Consider `CCN(CC)CCOC(=O)C(Cc1cccc2ccccc12)CC1CCCO1` (stereo unspecified), for which the Potency result in experiment [1], in experiment [2], in experiment [3], in experiment [4], in experiment [5] and in experiment [6] was “inactive” each time. Further, the Potency entry in experiment [7], in [13], in experiment [8], in [9], in [14] and in [10] was “inactive” each time.
Take `O=C(O)C(Cc1cc(I)c(O)c(I)c1)c1ccccc1` (stereo unspecified): the Potency entry in experiment [1], in [2], in [3], in experiment [4], in [5] and in experiment [6] was “inactive” each time. In addition, the Potency result in experiment [7], in experiment [12], in [8], in [9], in experiment [14] and in [10] was “inactive” throughout. The Potency result in [15] and in experiment [11] was “inactive” in each case.
Take `CCCc1ncc(C[n+]2ccccc2C)c(N)n1`: the Potency result in [1], in experiment [2], in experiment [3], in experiment [4], in experiment [5] and in experiment [6] was “inactive” in each case. Further, the Potency result in experiment [7], in experiment [13], in experiment [8], in [9], in experiment [10] and in [15] was “inactive” each time. The Potency entry in [11] is “inactive”.
As for `O=C(O)CCC(=O)Nc1ccc(S(=O)(=O)Nc2nccs2)cc1`, the Potency entry in experiment [1], in [2], in experiment [3], in experiment [4], in experiment [5] and in experiment [6] was “inactive” throughout. Also, the Potency entry in [7], in experiment [12], in [13], in experiment [9], in experiment [14] and in experiment [10] was “inactive” throughout. Further, the Potency result in experiment [15] and in experiment [11] was “inactive” throughout.
With `CN(C)C(=O)Nc1ccc(Cl)c(Cl)c1`, the Potency entry in experiment [1], in experiment [2], in experiment [3], in [4], in experiment [16] and in experiment [7] was “inactive” throughout. Further, the Potency result in experiment [12], in [8], in experiment [9], in experiment [14], in experiment [10] and in experiment [15] was “inactive” throughout. Besides, the Potency result in experiment [11] is “inactive”.
With `CCOC(=O)C(C#N)=C(c1ccccc1)c1ccccc1`, the Potency result in [1], in experiment [2], in experiment [3], in [4], in [5] and in experiment [6] was “inactive” each time. The Potency entry in experiment [7], in [12], in [13], in [8], in [9] and in [10] was “inactive” each time. The Potency entry in experiment [11] was “inactive”.
Turning to `O=C1OC2(c3ccccc31)c1cc(Br)c(O)c(Br)c1Oc1c2cc(Br)c(O)c1Br`, the Potency result in experiment [1], in [2], in [3], in [4], in experiment [5] and in [6] was “inactive” throughout. For the same molecule, the Potency entry in [7], in [9], in experiment [14], in [10], in experiment [15] and in [11] was “inactive” each time.
